Rows were chosen to be rich in hits. Some 2.9% of all compounds tested hit in one or more screens of this group.
POLI inh: blocks human DNA polymerase iota activity. AID 588590. 390,000 compounds, 1% hits. Potency, µM (highest dose often 115 µM), for inactives: at the highest dose activity, negative = inhibition, most hits filed as inhibitors. Pol iota fluorescent replication assay, 10 min; also: potency is read from the fitted curve at half-maximal effect
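Fluorescent replication assay read twice, at 0 min and 10 min after adding 50 nM (final) substrate. Enzyme (10 nM) and compounds were first incubated 15 min at room temperature; enzyme-free buffer wells were negative controls.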
POLK inh: inhibitors of human DNA polymerase kappa. purified Pol kappa, fluorescent DNA synthesis assay, 10 min. Potency, µM (series often up to 107 µM), for the others: at the highest dose activity, negative = inhibition, usual class: inhibitors. 400,000 compounds, 0.53% hits. AID 588579; also: potency is read from the fitted curve at half-maximal effect; % is scaled to controls: 0 for no effect and ±100 for the full control effect
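10 nM Pol kappa preincubated 15 min at room temperature with compounds, then reaction started with substrate at 50 nM final. Fluorescence read kinetically at 0 and 10 min; buffer-only wells served as negative control.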
POLH inh: blocks human DNA polymerase eta activity; Q9Y253; recombinant Pol eta, fluorescent DNA replication assay; AID 588591; 390,000 compounds, 1.2% hits; Potency, µM (doses to about 114 µM), inactives show at the top dose activity change, negative = inhibition, actives largely listed as inhibitors; also: potency is read from the fitted curve at half-maximal effect; % is scaled to controls: 0 for no effect and ±100 for the full control effect
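Fluorescent replication assay: 50 nM final substrate added after a 15 min room-temperature compound preincubation with 10 nM enzyme. Signal taken at 0 min and again at 10 min.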
12-LOX inh: ALOX12 (human) lipoxygenase inhibition; P18054; purified 12hLO, xylenol orange hydroperoxide absorbance; Potency, µM (top dose mostly 108 µM), inactives show top-dose activity change, negative = inhibition, hits mostly inhibitors; 580,000 compounds, 1.1% hits; also: potency is read from the fitted curve at half-maximal effect; % is scaled to controls: 0 for no effect and ±100 for the full control effect
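Purified human 12hLO at 150 nM in 25 mM Hepes, 0.01% Triton X-100, pH 7.0, preincubated 15 min at room temperature with compound. Reaction started with 40 uM arachidonic acid, 30 min at room temperature. Hydroperoxide measured by Fe-xylenol orange, 573/405 nm absorbance ratio.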
PI5P4K alpha inh: inhibitors of human PI5P4K alpha; P48426; PI5P4Kalpha enzyme, ADP-Glo luminescence, 60 min; hits give low values; max response, %; 330,000 compounds, 1.2% hits; AID 652105; active = max response of -50% or lower; inconclusive = between -30% and -50%; inactive = -30% or higher; also: value at the top dose of about 77 µM; % is scaled to controls: 0 for no effect and ±100 for the full control effect
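PI5P4Kalpha ADP-Glo assay; 5 microM ATP final; 60 min RT reaction; HEPES pH 7.4/EGTA/CHAPS, 5% DMSO; controls lacking substrate or enzyme; luminescent end-point.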
POLB inh: blocks human DNA polymerase beta activity; P06746; Pol beta primer extension/strand displacement, fluorescence kinetic; Potency, µM (titrated, usually from 114 µM), inactives show at the highest dose activity change, negative = inhibition, usual class: inhibitors; 340,000 compounds, 1.3% hits; also: potency is read from the fitted curve at half-maximal effect; % is scaled to controls: 0 for no effect and ±100 for the full control effect
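Values derive from four-parameter Hill fits of normalized kinetic data: reads at 0 and 10 min following addition of 50 nM substrate to 10 nM Pol beta preincubated 15 min with compound.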
An asterisk follows results filed as active; ? = inconclusive; / = no result given; ! = a repeat was not active; [ ] = another dose, or the depositor's remark. Unless noted, calls follow the shape of the dose curve; as a rule, active = well fitted inhibition curve with a large enough effect; inconclusive = small, poorly fitted or top-dose-only effect, or another doubt; inactive = no such curve, though single readings can be large or run the other way.

SMILES	POLI inh	POLK inh	POLH inh	12-LOX inh	PI5P4K alpha inh	POLB inh
C[C@]12CC[C@@H]3c4ccc(O)c(O)c4CC[C@H]3[C@@H]1CC[C@@H]2O	?	-4%	-10%	5µM*	-74*	1%
COc1cc(N2CCOCC2)ccc1/C=C1\C(=O)NC(=O)N(Cc2cccs2)C1=O	?	-6%	-16%	-28%	-29	16%
OCC1CN2CCCCC2CN1 (stereo not drawn)	/	/	/	48%[365 µM]	/	/
O=C(CN1CCOCC1)Nc1ccc(Br)cc1C(=O)c1ccccc1	4%	-15%	1%	10%	/	1%
CCCNC1=C(C)C(=O)C2=C(C1=O)C(COC(N)=O)[C@]1(OC)C3NC3CN21 (stereo partly drawn)	7.9µM*	45µM*	?	6%	?	18%
CC(C)c1nn2c(=O)cc(COC(=O)Cc3ccccc3)nc2s1	20%	-9%	-13%	-19%	/	6%
O=c1c2ccccc2[se]n1-c1ccccc1	?	10%[60.1 µM]	-6%	?	-91*	3.2µM*!
CN1C(=O)/C(=C/c2ccc(Cl)s2)C(=O)NC1=S	?	-24%	?	4.5µM*	-80*	4%
Cc1ccc(F)cc1NC(=O)c1ccc(Cn2nc(N3CCN(c4ccccc4)CC3)ccc2=O)o1	?	-11%	79µM*	-15%	/	?
O=C(Nc1ccc(Br)cc1C(=O)O)c1ccc2c(c1)C(=O)N(Cc1ccccc1)C2=O	72%	-7%	28µM*	?	-74*	15%
Cn1cc(CN2CCOC[C@H](O)C2)c2ccccc21	/	/	/	1%[176 µM]	/	/
Cc1ccc2c(c1)=NC(=O)/C(=C/c1c(O)[nH]c(=O)[nH]c1=O)C=2	8%	-1%	5%	?	?	-2%
O=C1NC(=O)N(Cc2ccccc2)C(=O)/C1=C/c1cnc(-c2ccccc2)nc1	28%	-7%	-13%	?	-73*	7%
CCCNC(=O)OC[C@H]1C[C@@H]2CCN1C[C@@H]2c1cc(-c2ccc3ccccc3c2)nn1C	/	/	/	4%[176 µM]	/	/
ClCCN(CCCl)c1ccc(C=Nc2ccc(/C=C/c3ccncc3)cc2)cc1	3%	-14%	/	/	/	/
O=C1c2ccccc2C(=O)N1SC1CCCCC1	?	10%	-11%	16µM*	1	2%
NC(=O)c1cn(C2OC(CO)C(O)C2O)c2ncnc(N)c12 (stereo not drawn)	8%	-6%	-15%	18µM*!	0	2%
O=C1CC(=O)N(Cc2ccccc2)C(=S)N1	-16%	-21%	-5%	25µM*	?	2%
Cc1ccc(N2C(=O)/C(=C/c3ccc(CN(CCC#N)S(C)(=O)=O)o3)C(=O)NC2=S)cc1C	/	/	/	/	/	20µM*
O=[N+]([O-])c1cc(O)c(O)c([N+](=O)[O-])c1	?	16µM*!	?	?	-23	5%[57.1 µM]
O=C(NC1CCCCC1)[C@H]1CN2CCC1C[C@@H]2Cn1cc(CO)nn1 (stereo partly drawn)	/	/	/	15%[176 µM]	/	/
CC1COC2=C1C(=O)C(=O)c1c2ccc2c1CCCC2(C)C (stereo not drawn)	/	28µM*	/	/	/	/
Cc1ncc2c(n1)C[C@@H]1CC[C@H]2N1S(=O)(=O)c1c(C)noc1C	/	/	/	-3%	/	/
CCc1ccc(N2C(=O)NC(=O)/C(=C/c3ccsc3)C2=O)cc1	/	/	/	/	/	14%
C=C[C@H]1CN2CC[C@H]1C[C@@H]2CNC(=O)C1CC1	/	/	/	54%[176 µM]	/	/
SMILES	POLI inh	POLK inh	POLH inh	12-LOX inh	PI5P4K alpha inh	POLB inh
Cc1nc(-c2ccco2)cc([C@H]2CN3CC[C@H]2C[C@@H]3CNC(=O)C(C)(C)C)n1	/	/	/	30%[176 µM]	/	/
COc1cc2c(cc1OCc1ccccc1)N(C(=O)c1cc3ccccc3n1C)CC21CCN(C)CC1	/	/	/	32µM*	/	/
C=C[C@H]1CN2CC[C@H]1C[C@@H]2CNCc1ccc(OC(F)(F)F)cc1	/	/	/	2%[176 µM]	/	/
C[N+]1(C)C2CCC1CC(OC(=O)c1c[nH]c3ccccc13)C2 (stereo not drawn)	-21%	1%[60.1 µM]	-5%	45µM*	5	7%[57.1 µM]
C[N+]12CCC(CC1)C(C(O)(c1ccccc1)c1cccs1)C2 (stereo not drawn)	?	-5%	-7%	45µM*	/	-3%
COc1ccc(CN2C(=O)CC(=O)NC2=O)cc1	-2%	-5%	-7%	-12%	-15	0%
CCNC(=O)NC[C@H]1C[C@@H]2CCN1C[C@@H]2c1cc(-c2ccc3ccccc3c2)nn1C	/	/	/	12%[176 µM]	/	/
CSc1ncc(/C=C2/C(=O)NC(=O)N(C3CCCCC3)C2=O)cn1	?	-13%	-7%	?	-57*	1%
O=C1Nc2ccccc2CC12CCCN(Cc1cccnc1)C2 (stereo not drawn)	/	/	/	6%[6.33 µM]	/	/
C/C(=C\c1ccc2c(c1)OCO2)[N+](=O)[O-]	/	/	/	14µM*	/	/
CCOC(=O)c1ccc(NC(=O)c2c(O)[nH]c(=O)[nH]c2=O)cc1	0%	1%	?	?	-2	20µM*

Assay outcomes (PubChem)
